# Methyltransferases – Primary Screen for Target Class Profiling of Small Molecule Inhibitors of Methyltransferases; purified enzyme, MTase-Glo SAH luminescence; active compounds read low; calls only at 40 µM; hit rate 3.9% among 25,000; call rule not given here
#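 Each enzyme was assayed with SAM and its substrate. SAH formation detected by MTase-Glo luminescence; single-point 40 uM screen[…].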
# MTase-Glo ctr – inhibits MTase-Glo coupling enzymes without methyltransferase; shares compounds with Methyltransferases; MTase-Glo coupled enzymes, SAH conversion luminescence, no MTase; Potency, µM (titrated, usually from 57.3 µM), for the others: at the highest dose activity change, negative = inhibition, most hits filed as inhibitors; hit rate 6% among 180; active = well fitted inhibition curve with a large enough effect; also: potency is read from the fitted curve at half-maximal effect
# * = called active by the depositor; i = inactive; ? = inconclusive; + = active, no number; [ ] = another dose, or the depositor's remark. This excerpt belongs to a sample that is enriched for hits. % is scaled to controls: 0 for no effect and ±100 for the full control effect.
SMILES,Methyltransferases,others
COc1ccc(C)cc1N1C(=O)Cn2cccc2C1C(=O)NC1CCC(C)CC1 (configuration not stated),i,
CC(C)n1nc(OC(C)(C)C(=O)Nc2ccccn2)c2cc(CN3CCOCC3)ccc21,i,
c1ccc(-c2cc3c(cn2)NCCN(Cc2ccccn2)C3)cc1,+,MTase-Glo ctr=-5%[85.7 µM]
CCCn1c(=O)c2ccc(C(=O)NC(C)C)cc2n2c(SCC(=O)Nc3ccccc3C)nnc12,i,
CCC(C)NC(=O)c1ccc2c(=O)n(C)c3nnc(SCC(=O)Nc4ccccc4C)n3c2c1 (configuration not stated),i,
COc1cccc(-c2cccc(C(=O)N3C[C@H](CO)C[C@H](CN(C)C)C3)c2)c1,+,MTase-Glo ctr=-2%
CC(C)n1cnc2c(-c3cnc(N)nc3)nc(N3CCOCC3)nc21,i,
Cc1cc(C)cc(NC(=O)CSc2nnc3n(CCCOC(C)C)c(=O)c4ccccc4n23)c1,i,
Cc1ccccc1CN1C(=O)c2cc(-c3ccco3)nn2CC1(C)C(=O)NC1CCCCCC1 (configuration not stated),i,
CC(C)(C)NC(=O)Nc1cccc(Nc2ncc(F)c(NC(C)(C)CO)n2)c1,i,
C/C(=C\CCC(C)(C)O)CCO[C@@H]1O[C@H](CO[C@@H]2O[C@@H](C)[C@H](O)[C@@H](O)[C@H]2O)[C@@H](O)[C@H](O)[C@H]1O,i,
O=C(Nc1ccc2c(N3CCCC3)ncnc2c1)c1cc(F)ccc1Cl,+,MTase-Glo ctr=-2%
CSc1ccc(CCNC(=O)CCn2ccc3cc(S(=O)(=O)N4CCCC4)ccc32)cc1,i,
CCCNc1cc(N2CCC(CCC(=O)NCCN3CCCCCC3)CC2)ncn1,+,MTase-Glo ctr=1%
CC1CCC(NC(=O)C2(C)Cn3c(cc4sccc43)C(=O)N2Cc2ccccn2)CC1 (configuration not stated),i,
O=C(Cn1c(=O)oc2cc(S(=O)(=O)N3CCCC3)ccc21)NCC1COc2ccccc2O1 (configuration not stated),i,
O=c1cc(-c2ccccc2)oc2c(O)c(O)ccc12,i,
COc1ccc(NC(=O)Cn2c(=O)oc3cc(S(=O)(=O)N4CCCC4)ccc32)cc1,i,
CCOc1ccc(-c2cc3n(n2)CC(C)(C(=O)NC2CCCCC2)N(CCC(C)C)C3=O)cc1 (configuration not stated),i,
CCC(C)NC(=O)c1ccc2c(=O)n(C)c3nn(CC(=O)Nc4ccccc4F)c(=O)n3c2c1 (configuration not stated),i,
CCC1Oc2ccc(NS(=O)(=O)c3ccc(Cl)cc3)cc2CN(Cc2ccc(F)cc2)C1=O (configuration not stated),+,MTase-Glo ctr=-8%
Cc1cccc2c1cnn2C(=O)CCC(=O)N1CCN(c2ccccn2)CC1,i,
CC(C)Cn1c(=O)c2ccc(C(=O)NC3CCCC3)cc2n2c(=O)n(Cc3c(F)cccc3Cl)nc12,i,
CC(C)CCN1C[C@@H]2C[C@H]1C(=O)N(Cc1cccnc1)c1ccccc1O2,i,
O=C(Cn1nc2n(CCc3ccccc3)c(=O)c3ccccc3n2c1=O)NCc1ccccc1,i,
SMILES,Methyltransferases,others
Cc1noc(C)c1-c1cnc(Nc2ccncc2)c2c1CCO2,+,MTase-Glo ctr=-3%[85.7 µM]
Cc1ccccc1NC(=O)N1CCn2c(C)ccc2C1C(C)C (configuration not stated),i,
COCCn1nc2n(c1=O)CCC1(CC2)CCN(C(=O)CC(C)(C)C)CC1,i,
COc1cc(O)cc(/C=C/c2ccc(O[C@@H]3O[C@H](CO)[C@@H](O)[C@H](O)[C@H]3O)cc2)c1,i,
CC(=O)N1CC2(CCCN2Cc2cccc(C(N)=O)c2)Cc2ccccc21 (configuration not stated),i,
COc1cc(F)ccc1-c1cc(-c2ccc(=O)[nH]c2)c2cncn2c1,+,MTase-Glo ctr=?
Cn1c(C(=O)NCCN2CCCCC2)cc2c1CCN(Cc1cccc(F)c1)C2,+,MTase-Glo ctr=4%
Cc1ccc(NC(=O)CSc2nnc3n(CCc4ccccc4)c(=O)c4ccccc4n23)cc1C,i,
CC(=O)OC1/C(C)=C/C(=O)C(OC(C)=O)C(C)(C)/C=C/C(C)C(=O)C2(OC(C)=O)CC(C)C(OC(=O)c3ccccc3)C12 (configuration not stated),i,
CCN(CC)c1ncccc1CNC(=O)Nc1cccc(OC)c1,i,
Cc1ccc(C)c(N2C(=O)c3cc4ccccc4n3CC2(C)C(=O)NC2CCCC2)c1 (configuration not stated),i,
C=C1CC[C@@]2(OC1)O[C@H]1CC3[C@@H]4CC=C5C[C@@H](O)C[C@@H](O[C@@H]6OC[C@H](O)[C@H](O)[C@H]6O[C@@H]6O[C@@H](C)[C@H](O)[C@@H](O)[C@H]6O)[C@]5(C)C4CC[C@]3(C)[C@H]1[C@@H]2C (some centres not stated),i,
O=C(NCC1CCN(c2cc(-c3ccccc3)[nH]n2)CC1)c1ccc2nc[nH]c2c1,i,
